PubChem BioAssay AID1159580 (chemical genetic matrix, 2015)
The whole screen tested about 5,500 compounds, of which about 2,000 (36%) were called active. Roughly 18% stayed inconclusive and do not appear here. Rule as the data show it: active = normalized growth mostly below about 0.91 (no sharp cut-off); inconclusive = no clear call, values can overlap the other calls; inactive = mostly above about 0.92. This is one part of the list.

Assay: chemical genetic growth profiling, strain panel (AID 1159580);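 also: tested at 20 µM; growth read once vehicle control cultures reached saturation at 30 °C; 1 = growth at the plate median or of vehicle wells; lower values mean less growth of the strain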
Settings: growth OD

Measured: normalized growth

COC(=O)[C@H]1[C@H]2C[C@@H]3c4[nH]c5cc(OC)ccc5c4CCN3C[C@H]2C[C@@H](OC(=O)c2cc(OC)c(OC)c(OC)c2)[C@@H]1OC
inactive: S. cerevisiae deletion strains, locus YKL009W, strain mrt4, hits give low values 1.02 | S. cerevisiae deletion strains, locus YKL068W, hits give low values 1.01 | S. cerevisiae deletion strains, locus YKL085W, strain MDH1 (second series), hits give low values 1.01 | S. cerevisiae deletion strains, locus YKL085W, strain MDH1, hits give low values 1.01 | S. cerevisiae deletion strains, locus YKL160W, strain elf1, hits give low values 0.961 | S. cerevisiae deletion strains, locus YKL190W, strain CNB1, hits give low values 0.967 | S. cerevisiae deletion strains, locus YKR001C, strain vps1, hits give low values 1.03 | S. cerevisiae deletion strains, locus YKR026C, strain gcn3, hits give low values 0.99 | S. cerevisiae deletion strains, locus YKR091W, strain srl3, hits give low values 0.982 | S. cerevisiae deletion strains, locus YLL001W, strain dnm1, hits give low values 1.02 | S. cerevisiae deletion strains, locus YLL026W, hits give low values 0.975 | S. cerevisiae deletion strains, locus YLL041C, strain sdh2, hits give low values 0.983 | S. cerevisiae deletion strains, locus YLR027C, strain aat2, hits give low values 0.986 | S. cerevisiae deletion strains, locus YLR039C, strain RIC1, hits give low values 1.05 | S. cerevisiae deletion strains, locus YLR058C, strain SHM2, hits give low values 0.999 | S. cerevisiae deletion strains, locus YLR102C, strain apc9, hits give low values 1 | S. cerevisiae deletion strains, locus YLR113W, strain HOG1, hits give low values 0.971 | S. cerevisiae deletion strains, locus YLR221C, strain rsa3, hits give low values 1.02 | S. cerevisiae deletion strains, locus YLR258W, strain gsy2, hits give low values 0.965 | S. cerevisiae deletion strains, locus YLR262C, strain YPT6 (second series), hits give low values 1 | S. cerevisiae deletion strains, locus YLR262C, strain YPT6, hits give low values 1.05 | S. cerevisiae deletion strains, locus YLR268W, strain sec22, hits give low values 1.04 | S. cerevisiae deletion strains, locus YLR320W, strain mms22, hits give low values 0.978 | S. cerevisiae deletion strains, locus YLR330W, strain CHS5, hits give low values 1 | S. cerevisiae deletion strains, locus YLR342W, strain FKS1 (second series), hits give low values 0.951 | S. cerevisiae deletion strains, locus YLR342W, strain FKS1, hits give low values 0.959 | S. cerevisiae deletion strains, locus YLR357W, strain rsc2, hits give low values 0.977 | S. cerevisiae deletion strains, locus YLR370C, strain arc18, hits give low values 0.976 | S. cerevisiae deletion strains, locus YLR371W, strain rom2, hits give low values 1.01 | S. cerevisiae deletion strains, locus YLR384C, strain iki3, hits give low values 0.989 | S. cerevisiae deletion strains, locus YLR418C, strain cdc73, hits give low values 0.977 | S. cerevisiae deletion strains, locus YML016C, strain PPZ1, hits give low values 1 | S. cerevisiae deletion strains, locus YML032C, strain rad52, hits give low values 1.02 | S. cerevisiae deletion strains, locus YML120C, strain ndi1, hits give low values 1 | S. cerevisiae deletion strains, locus YML124C, strain tub3, hits give low values 1.02 | S. cerevisiae deletion strains, locus YMR058W, strain fet3, hits give low values 0.986 | S. cerevisiae deletion strains, locus YMR078C, strain ctf18, hits give low values 1.01 | S. cerevisiae deletion strains, locus YMR125W, strain sto1, hits give low values 0.986 | S. cerevisiae deletion strains, locus YMR129W, hits give low values 0.981 | S. cerevisiae deletion strains, locus YMR205C, strain PFK2, hits give low values 0.982 | S. cerevisiae deletion strains, locus YMR223W, strain ubp8, hits give low values 0.995 | S. cerevisiae deletion strains, locus YMR231W, strain pep5, hits give low values 1 | S. cerevisiae deletion strains, locus YMR263W, strain SAP30, hits give low values 0.979 | S. cerevisiae deletion strains, locus YMR307W, strain GAS1, hits give low values 0.912 | S. cerevisiae deletion strains, locus YNL067W, strain RPL9B, hits give low values 0.994 | S. cerevisiae deletion strains, locus YNL071W, strain lat1, hits give low values 0.971 | S. cerevisiae deletion strains, locus YNL128W, strain TEP1, hits give low values 1 | S. cerevisiae deletion strains, locus YNL153C, strain GIM3, hits give low values 1 | S. cerevisiae deletion strains, locus YNL183C, strain NPR1, hits give low values 0.949 | S. cerevisiae deletion strains, locus YNL209W, strain ssb2, hits give low values 0.984 | S. cerevisiae deletion strains, locus YNL233W, strain BNI4, hits give low values 0.997 | S. cerevisiae deletion strains, locus YNL248C, strain rpa49, hits give low values 0.955 | S. cerevisiae deletion strains, locus YNL250W, strain rad50, hits give low values 1.01 | S. cerevisiae deletion strains, locus YNL271C, strain bni1, hits give low values 1.02 | S. cerevisiae deletion strains, locus YNL298W, strain CLA4, hits give low values 1.02 | S. cerevisiae deletion strains, locus YNL307C, strain MCK1, hits give low values 1.01 | S. cerevisiae deletion strains, locus YNL322C, strain KRE1 (second series), hits give low values 0.976 | S. cerevisiae deletion strains, locus YNL322C, strain KRE1, hits give low values 0.995 | S. cerevisiae deletion strains, locus YNR049C, strain mso1, hits give low values 0.972 | S. cerevisiae deletion strains, locus YNR052C, strain pop2, hits give low values 1 | S. cerevisiae deletion strains, locus YOL006C, strain TOP1, hits give low values 0.989 | S. cerevisiae deletion strains, locus YOL012C, strain htz1 0.714 | S. cerevisiae deletion strains, locus YOL147C, strain pex11, hits give low values 1.02 | S. cerevisiae deletion strains, locus YOR001W, strain rrp6, hits give low values 1.03 | S. cerevisiae deletion strains, locus YOR061W, strain CKA2, hits give low values 0.999 | S. cerevisiae deletion strains, locus YOR069W, strain VPS5, hits give low values 1 | S. cerevisiae deletion strains, locus YOR070C, strain gyp1, hits give low values 0.983 | S. cerevisiae deletion strains, locus YOR080W, strain dia2, hits give low values 0.982 | S. cerevisiae deletion strains, locus YOR083W, strain WHI5, hits give low values 0.948 | S. cerevisiae deletion strains, locus YOR106W, strain vam3, hits give low values 0.947 | S. cerevisiae deletion strains, locus YOR136W, strain idh2, hits give low values 1.02 | S. cerevisiae deletion strains, locus YOR144C, strain elg1, hits give low values 1.01 | S. cerevisiae deletion strains, locus YOR184W, strain ser1, hits give low values 1.04 | S. cerevisiae deletion strains, locus YOR231W, strain MKK1, hits give low values 0.983 | S. cerevisiae deletion strains, locus YOR265W, strain rbl2, hits give low values 0.988 | S. cerevisiae deletion strains, locus YOR270C, strain vph1, hits give low values 0.969 | S. cerevisiae deletion strains, locus YOR290C, strain snf2, hits give low values 0.948 | S. cerevisiae deletion strains, locus YOR316C, strain cot1, hits give low values 1.01 | S. cerevisiae deletion strains, locus YPL051W, strain arl3, hits give low values 0.979 | S. cerevisiae deletion strains, locus YPL055C, strain LGE1, hits give low values 0.972 | S. cerevisiae deletion strains, locus YPL078C, strain atp4, hits give low values 0.972 | S. cerevisiae deletion strains, locus YPL106C, strain sse1, hits give low values 0.895 | S. cerevisiae deletion strains, locus YPL240C, strain hsp82, hits give low values 0.992 | S. cerevisiae deletion strains, locus YPL241C, strain CIN2, hits give low values 0.997 | S. cerevisiae deletion strains, locus YPL256C, strain CLN2, hits give low values 0.983 | S. cerevisiae deletion strains, locus YPR119W, strain clb2, hits give low values 1.01 | S. cerevisiae deletion strains, locus YPR141C, strain kar3, hits give low values 1.02 | S. cerevisiae deletion strains, locus YPR163C, strain tif3, hits give low values 1.02 | S. cerevisiae deletion strains, locus YPR167C, strain met16, hits give low values 1.01 | S. cerevisiae deletion strains, strain wtn01, hits give low values 1.01 | S. cerevisiae strains, strain wild type, hits give low values 0.986
